Screens deposited in PubChem BioAssay by several laboratories.
DYRK1A inh: rat Dyrk1A kinase inhibitors, primary screen, biochemical, single point, plate reader | Dual specificity tyrosine-phosphorylation-regulated kinase 1A (Rattus norvegicus), Q63470 | ADP-Glo luminescence, NFATc1 peptide | inhibition, % at 12.5 µM | 310,000 compounds, 0.43% hits | AID 504441, 2011; in the data active = inhibition above about 50%;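 also: plate controls were vehicle with enzyme for no effect and no enzyme for full effect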
aDG glyco up: activators of alpha-DG glycosylation, primary screen, uHTS, Pro5-aDG cells, AlphaScreen; activation, % at 10 µM; 360,000 compounds, 0.22% hits; alpha-DG glycosylation AlphaScreen (IIH6); 0% Pro5, 100% B10-LARGE cell signal;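 active = activation of at least 8% versus controls, or a plate z-score of at least 8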;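 also: Pro5 are CHO cells carrying HIG-tagged alpha-DG that lacks glycosylation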
HSF1 activator: HSF-1 activators, primary screen, NIH3T3-HGL cells, MG132 stress, luminescence, single point. NIH3T3-HGL HSF-1 luciferase reporter, 8 h; 100% = twice DMSO control signal. activation, % at 9 µM. 300,000 compounds, 1.7% hits. AID 504408, 2011;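 active = mean replicate activation of at least 50% with a set share of replicates each reaching 50%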;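 also: 0% = median of the neutral control wells and 100% = twice that signal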
GC-B act: human GC-B receptor activators, primary screen, HEK293 GC-B cells, cGMP TR-FRET, EC30 CNP; Atrial natriuretic peptide receptor 2 (Homo sapiens), P20594; 0% at EC30 CNP, 100% saturating CNP; activation, % at 10 µM; 370,000 compounds, 0.11% hits; AID 1920062, 2024;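 active = activation at 10 µM reaching about 35% in either raw or pattern-adjusted values, limit read from the data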
GC-A act: GC-A stimulated cGMP production enhancers – HEK293 GC-A cells, cGMP TR-FRET, EC30 ANP, primary screen | Atrial natriuretic peptide receptor 1 (Homo sapiens), P16066 | 0% at EC30 ANP, 100% saturating ANP | activation, % at 10 µM | 370,000 compounds, 0.14% hits; in the data active = activation above about 40%
Target sequence (P16066 whole entry, looked up): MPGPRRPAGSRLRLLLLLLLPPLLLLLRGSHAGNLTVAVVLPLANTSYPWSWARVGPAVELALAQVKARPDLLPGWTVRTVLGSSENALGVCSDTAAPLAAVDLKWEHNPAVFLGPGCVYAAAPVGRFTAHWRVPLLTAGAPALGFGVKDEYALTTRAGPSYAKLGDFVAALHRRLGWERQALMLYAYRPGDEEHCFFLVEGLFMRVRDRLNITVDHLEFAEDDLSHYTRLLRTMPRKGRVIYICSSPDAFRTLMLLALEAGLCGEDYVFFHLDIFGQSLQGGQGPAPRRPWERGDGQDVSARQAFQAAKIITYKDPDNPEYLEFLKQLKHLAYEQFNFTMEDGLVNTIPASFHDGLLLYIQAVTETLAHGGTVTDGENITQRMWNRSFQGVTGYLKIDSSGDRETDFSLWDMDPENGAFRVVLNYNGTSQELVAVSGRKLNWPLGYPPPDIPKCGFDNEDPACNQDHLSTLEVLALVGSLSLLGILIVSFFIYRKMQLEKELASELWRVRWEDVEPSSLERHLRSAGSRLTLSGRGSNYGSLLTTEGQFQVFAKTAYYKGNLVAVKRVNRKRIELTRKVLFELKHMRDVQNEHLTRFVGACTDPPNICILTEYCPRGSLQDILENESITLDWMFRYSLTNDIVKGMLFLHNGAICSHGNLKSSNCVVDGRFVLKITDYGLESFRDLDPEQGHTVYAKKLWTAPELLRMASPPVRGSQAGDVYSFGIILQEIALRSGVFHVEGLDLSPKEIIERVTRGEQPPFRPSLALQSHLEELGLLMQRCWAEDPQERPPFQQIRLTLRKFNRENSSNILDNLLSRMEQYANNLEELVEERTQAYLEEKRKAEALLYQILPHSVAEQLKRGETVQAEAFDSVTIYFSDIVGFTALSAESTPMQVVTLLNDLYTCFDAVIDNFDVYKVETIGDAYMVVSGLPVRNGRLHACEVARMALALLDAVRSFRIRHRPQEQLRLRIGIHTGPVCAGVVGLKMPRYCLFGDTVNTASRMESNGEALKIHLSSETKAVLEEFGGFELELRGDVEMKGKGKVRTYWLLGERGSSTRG
HSF1 inh: HSF1 inhibitors in luciferase reporter cells, primary screen, cell-based, NIH3T3, luminescence. NIH3T3-HGL HSE-luciferase, MG132-induced, luminescence 8 h; active compounds read low. activity change, negative = inhibition, % at 7.5 µM (by protocol). 300,000 compounds, 0.77% hits. AID 2098, 2009;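 active = more than half of replicate wells show activity change below -50%, luminescence cut by over half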;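 also: luciferase reports HSF-1 transcriptional activity via heat shock element; 0% = median of DMSO wells and -100% = zero luminescence signal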
An asterisk follows results filed as active; x = no result given. Shown are actives, neighbours in structure and some others; about 2.5% of the full set was active somewhere.

SMILES	DYRK1A inh	aDG glyco up	HSF1 activator	GC-B act	GC-A act	HSF1 inh
COc1ccc(CCNC(=O)CN(c2ccc(OC)c(OC)c2)S(C)(=O)=O)cc1OC	-2.5	0.3	-72.8	-0.2	-1.1	-65.8*
O=C(NNc1ccc([N+](=O)[O-])cc1[N+](=O)[O-])c1ccco1	4.7	0.0	-0.7	x	x	-11.1
Cc1cc(-c2ccc(C)c(S(=O)(=O)NCCCN3CCCCCC3)c2)on1	-4.7	-0.1	18.4	2.7	-3.1	1.7
COc1ccc(Cl)cc1NC(=O)CCc1nc(-c2ccccc2F)no1	-5.3	0.1	68.9*	-0.7	2.6	56.8
COc1ccccc1/C=C(\C)C(=O)c1c(C)cc(C)[nH]c1=O	-2.0	0.2	56.5*	3.4	-0.1	20.1
Nc1nn2cc(-c3ccccc3)nc2c2ccccc12	25.6	0.1	58.0*	-6.0	-1.1	30.4
CCCC(=O)Nc1sc(C(=O)Nc2cccc(N)c2)c(C)c1C(=O)OC	-5.6	-0.1	-71.2	3.1	1.7	-67.1*
CCC(C)Nc1nc2c(c(=O)n(C)c(=O)n2C)n1Cc1cccc(C)c1 (stereo unspecified)	9.6	-0.2	4.2	10.7	20.2	1.3
CCCCNc1ncnc2c1nnn2Cc1ccccc1Cl	-2.1	0.0	-19.4	-4.7	-0.2	-3.7
Fc1ccccc1CNc1nc(-c2cccnc2)nc2ccccc12	19.3	-0.2	12.1	35.8*	31.6	-1.4
C=CC(=O)Nc1ccc(Nc2nc(NC3CCC(N(C)C)CC3)nc3c2ncn3C(C)C)cc1 (stereo unspecified)	93.4*	-0.2	x	x	x	x
O=C(Oc1c(-c2ccccc2)oc2ccccc2c1=O)c1ccccc1	6.4	-0.2	9.1	-2.9	-1.1	1.9
Cc1ccc(-c2nn(-c3ccccc3)cc2C=C2C(=O)CC(C)(C)CC2=O)cc1	-5.3	0.7	16.3	19.2	0.7	15.9
COc1ccc(OC)c(CNC(=O)C2CCN(S(=O)(=O)N3CCC(C)CC3)CC2)c1	x	0.1	-3.2	2.4	8.3	2.0
Cc1ccc(NC(=O)c2sc3ncn(CC(=O)N4CCOCC4)c(=O)c3c2C)c(Br)c1	-3.0	0.0	78.4*	1.3	2.5	35.7
COc1cc(/C=C/[N+](=O)[O-])ccc1OC(=O)/C=C/c1ccc(F)cc1	1.3	-0.2	70.3*	1.2	17.7	60.1
CC(C)Oc1ccc(C(=O)/C(=C\c2cccs2)c2nc3ccccc3o2)cc1	1.6	-0.5	-23.2	-2.8	-0.9	-22.4
CC(C)Oc1ccc(C2CC(=O)NC2=O)cc1 (stereo unspecified)	10.8	0.1	-6.5	1.4	0.2	2.0
Cc1cccc(Nc2nc3c(c(=O)n(C)c(=O)n3C)n2Cc2ccccc2)c1	-1.1	0.4	11.5	47.2*	53.4*	0.1
Nc1c(C(=O)NCc2ccco2)nnn1Cc1ccccc1	-2.9	-0.1	4.0	1.9	1.0	-0.4
CCc1cccc(C)c1NC(=O)CCNC(=O)c1cccc(C)c1	1.5	0.0	9.6	3.9	2.1	1.0
COc1ccccc1C(=O)Nc1nc2cc3c(cc2s1)OCO3	-3.1	-0.1	54.0*	-5.1	-2.5	26.9
O=C(CSc1cccc[n+]1[O-])c1cc(Cl)ccc1Cl	-1.7	-0.1	169.8*	-2.5	6.5	122.1
CN1Cc2sc(NC(=S)NC(=O)c3ccccc3)c(C#N)c2CC1(C)C	x	x	-80.5	5.0	11.1	-77.0*
O=C(NCc1nnc(SCc2ccc(C(F)(F)F)cc2)n1-c1ccccc1)C12CC3CC(CC(C3)C1)C2	-0.3	0.4	26.1	-3.3	-2.5	2.1
SMILES	DYRK1A inh	aDG glyco up	HSF1 activator	GC-B act	GC-A act	HSF1 inh
CCCC[C@@H]1C[C@H]1[C@@H](NC(=O)c1ccco1)c1ccc(Cl)cc1	x	0.8	-84.2	-1.4	-2.9	-81.8*
COc1ccc(N2CCN(c3ncnc4c3[nH]c3ccccc34)CC2)cc1	2.1	6.2*	-2.0	4.5	-2.4	3.7
COc1ccc(/C=C2\OC(=O)c3c(OC)cccc32)cc1OC	-5.8	0.1	75.9*	-3.1	21.4	38.6
O=C(CCCCC(=O)Nc1c(I)cc(I)c(C(=O)O)c1I)Nc1c(I)cc(I)c(C(=O)O)c1I	3.7	0.2	-7.8	1.3	2.5	-1.0
COCCCNC(=O)Cn1c(=O)n(CCCCCC(=O)NCc2ccc3c(c2)OCO3)c(=O)c2sccc21	0.0	-0.1	-44.5	0.7	-3.8	-28.8
O=C(C[N+]1(CC#Cc2ccccc2)CCCCC1)c1ccc(Cl)cc1	7.0	0.1	-6.1	-8.0	-15.5	-8.4
c1cncc(-c2nc(NCc3cccs3)c3ccccc3n2)c1	5.0	0.2	15.0	7.7	3.8	7.6
CCOc1ccc(C(=O)C2CCN(CC(=O)Nc3ccccc3N3CCOCC3)CC2)cc1	10.0	1.1	-3.8	4.3	-0.9	13.5
COc1cc(CNc2ccc3[nH]c(=O)[nH]c3c2)ccc1OCc1ccc(Cl)cc1	0.6	0.2	82.7*	-14.5	-2.5	58.3
C/C(=N\NC(=O)CN(c1ccccc1)S(C)(=O)=O)c1ccccc1O	-0.4	1.4	-26.4	-0.3	-2.9	-5.7
O=C(Nc1cccs1)Nc1ccc(Br)cc1F	-3.9	1.1	59.8*	-3.7	13.7	36.3
O=c1oc(-c2ccc(O)c(O)c2)cc2cccc(O)c12	44.1	0.4	x	-5.6	2.4	x
COc1ccc2oc(C(=O)NC3(C)CCS(=O)(=O)C3)c(C)c2c1 (stereo unspecified)	14.9	0.4	8.9	-2.4	-0.2	-0.7
O=C(CSc1cccs1)Nc1cccc2ccccc12	-6.5	0.1	62.7*	2.0	3.9	23.9
CCOc1ccc(NC(=O)Nc2ccc3nsnc3c2)cc1	-2.4	0.8	-1.9	10.2	1.1	3.1
N/C(=N\OC(=O)c1ccc(Cl)cc1)c1ccccn1	-11.4	-0.1	-53.6	-1.5	2.1	-48.0
C/C(=C\c1ccc(Br)cc1)C(=O)c1c(C)cc(C)[nH]c1=O	7.8	0.0	3.8	3.9	-1.0	-3.4
Cc1ccc(NC(=O)N2CCc3ccccc32)cc1	3.5	0.9	62.8*	-2.2	2.7	39.9
CC1CCN(c2nc(N(C)c3ccccc3)nc(N)c2[N+](=O)[O-])CC1	x	-0.2	67.2*	-1.2	2.0	27.3
Cc1cc(C)nc(SCc2cn3cc(Cl)ccc3n2)n1	-1.4	0.0	63.8*	6.8	5.6	42.0
CN(c1ccccc1)c1nc(N)c([N+](=O)[O-])c(N2CCCCCC2)n1	14.2	-0.2	77.8*	-1.8	5.2	50.7
CN(CC1CCCO1)S(=O)(=O)c1ccc(C(=O)Nc2nccs2)cc1 (stereo unspecified)	-2.4	0.1	5.2	-1.0	-4.3	-0.1
